Several values for one entry are separate records, joined by “and”; a condition that tells them apart may be missing. Equal values may be shown once. Screen size: about 5,500 compounds; about 2,000 (36%) were called active. Another 18% or so got no clear call; they are omitted. Cut-off read from the data, not from the text of the source: active = normalized growth mostly below about 0.91 (no sharp cut-off); inconclusive = no clear call, values can overlap the other calls; inactive = mostly above about 0.92. The list shows a part of the results.
Assay: chemical genetic growth profiling, strain panel (AID 1159580);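 note: tested at 20 µM; growth read once vehicle control cultures reached saturation at 30 °C; 1 = growth at the plate median or of vehicle wells; lower values mean less growth of the strain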
Conditions: S. cerevisiae deletion strains, growth OD

Measured: normalized growth

NC(N)=O
active: locus YJR043C, strain POL32, hits give low values 1.17 [resistant]
inactive: locus YAL013W, strain DEP1, hits give low values 1.02 | locus YAL021C, strain ccr4, hits give low values 1.02 | locus YAL026C, strain drs2, hits give low values 1.01 | locus YAL030W, strain snc1, hits give low values 1.02 | locus YBL061C, strain skt5, hits give low values 1.02 | locus YBR009C, strain hhf1, hits give low values 0.978 | locus YBR021W, strain FUR4, hits give low values 0.953 | locus YBR023C, strain chs3, hits give low values 1.02 | locus YBR171W, strain sec66, hits give low values 1.03 | locus YBR229C, strain ROT2, hits give low values 0.989 | locus YBR231C, strain swc5, hits give low values 1.03 | locus YBR279W, strain paf1, hits give low values 1.01 | locus YCL011C, strain gbp2, hits give low values 0.992 | locus YCL016C, strain dcc1, hits give low values 0.984 | locus YCL029C, strain bik1, hits give low values 0.991 | locus YCL061C, strain MRC1, hits give low values 1.03 | locus YCL069W, strain vba3, hits give low values 1 | locus YCR088W, strain abp1, hits give low values 1.01 | locus YDL005C, strain med2, hits give low values 1.01 | locus YDL035C, strain GPR1, hits give low values 1.01 | locus YDL040C, strain nat1, hits give low values 1.01 | locus YDL074C, strain BRE1, hits give low values 1.07 | locus YDL101C, strain DUN1, hits give low values 1 | locus YDL134C, strain PPH21, hits give low values 1 | locus YDL185W, strain tfp1, hits give low values 0.983 | locus YDL192W, strain arf1, hits give low values 0.994 | locus YDR001C, strain nth1, hits give low values 1.02 | locus YDR069C, strain doa4, hits give low values 1.04 | locus YDR101C, strain arx1, hits give low values 0.997 | locus YDR137W, strain rgp1, hits give low values 1.03 | locus YDR150W, strain NUM1, hits give low values 1.01 | locus YDR159W, strain sac3, hits give low values 0.965 | locus YDR162C, strain NBP2, hits give low values 1.04 | locus YDR195W, strain ref2 1.03 | locus YDR297W, strain sur2, hits give low values 1.01 | locus YDR318W, strain mcm21, hits give low values 0.998 | locus YDR334W, strain swr1, hits give low values 1.01 | locus YDR335W, strain msn5, hits give low values 1.01 | locus YDR388W, hits give low values 0.985 | locus YDR392W, strain spt3, hits give low values 0.959 | locus YDR502C, strain sam2, hits give low values 0.997 | locus YEL003W, strain gim4, hits give low values 1.01 | locus YEL037C, strain rad23, hits give low values 1.01 | locus YEL061C, strain CIN8 (second series), hits give low values 1.01 | locus YEL061C, strain CIN8, hits give low values 1.05 | locus YER015W, strain faa2, hits give low values 1.02 | locus YER016W, strain bim1, hits give low values 0.984 | locus YER110C, hits give low values 0.989 | locus YER111C, strain swi4, hits give low values 1.01 | locus YER155C, strain BEM2 (second series), hits give low values 1.01 | locus YER155C, strain BEM2, hits give low values 0.988 | locus YER167W, strain BCK2, hits give low values 0.983 | locus YFR010W, strain ubp6, hits give low values 1.01 | locus YGL078C, strain dbp3, hits give low values 0.988 | locus YGL086W, strain mad1, hits give low values 0.99 | locus YGL167C, strain pmr1, hits give low values 1.02 | locus YGL173C, strain kem1, hits give low values 1.02 | locus YGL227W, strain vid30, hits give low values 1.02 | locus YGL240W, strain doc1, hits give low values 1.03 | locus YGL248W, strain PDE1, hits give low values 1 | locus YGL253W, strain hxk2, hits give low values 1.01 | locus YGR078C, strain PAC10, hits give low values 1.03 | locus YGR135W, strain pre9, hits give low values 1 | locus YGR229C, strain SMI1, hits give low values 1.03 | locus YGR252W, strain gcn5, hits give low values 0.986 | locus YHR013C, strain ard1, hits give low values 0.998 | locus YHR027C, strain rpn1, hits give low values 1.01 | locus YHR030C, strain SLT2, hits give low values 0.986 and 1.01 | locus YHR079C, strain IRE1 (second series), hits give low values 0.991 | locus YHR079C, strain IRE1, hits give low values 1.01 | locus YHR094C, strain hxt1, hits give low values 0.996 | locus YHR129C, strain ARP1, hits give low values 0.998 | locus YHR142W, strain chs7, hits give low values 1.02 | locus YHR200W, strain rpn10, hits give low values 0.994 | locus YIL066C, strain RNR3, hits give low values 1.01 | locus YIL073C, strain SPO22, hits give low values 1.02 | locus YIL125W, strain kgd1, hits give low values 0.987 | locus YIR030C, strain dcg1, hits give low values 0.99 | locus YJL092W, strain hpr5, hits give low values 1.01 | locus YJL095W, strain BCK1 (second series), hits give low values 1.03 | locus YJL095W, strain BCK1, hits give low values 1.05 and 1.01 | locus YJL115W, strain asf1, hits give low values 1.01 | locus YJL129C, strain trk1, hits give low values 1.03 | locus YJL134W, strain LCB3, hits give low values 0.99 | locus YJL154C, strain vps35, hits give low values 1.01 | locus YJL164C, strain tpk1, hits give low values 0.985 | locus YJL166W, strain qcr8, hits give low values 1.02 | locus YJL168C, strain set2, hits give low values 0.98 | locus YJL187C, strain SWE1 (second series), hits give low values 1 | locus YJL187C, strain SWE1, hits give low values 1.02 | locus YJR066W, strain TOR1, hits give low values 0.951
